Assay [1] in a line: small molecules captured by biotinylated probe aFSTL3 – biochemical, small-molecule microarray, fluorescence 635/667, stem cell growth factor project, primary screen (AID 1064).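 Also: measures binding of the biotinylated anti-FSTL3 antibody to printed compounds.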 The conditions noted are these: higher = more signal.
Assay [2] is described as follows: binders from COS7 lysate, DM2A8 probe, primary screen, torsin A project, cell lysate, small-molecule microarray, fluorescence 635/667 (AID 1065). The conditions noted are these: higher = more signal, COS7 lysate expressing mutant human TOR1A.
Assay [3] in a line: small molecules captured by biotinylated probe aFGF2 – biochemical, small-molecule microarray, fluorescence 635/667, stem cell growth factor project, primary screen (AID 1067).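 Also: measures binding of biotinylated aFGF2 protein to printed compounds on slides; z-score merges feature fluorescence and signal-to-noise across triplicate slides.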 Particulars: higher = more signal.
Assay [4] in a line: small molecules captured by biotinylated probe aFGF10 – biochemical, small-molecule microarray, fluorescence 635/667, stem cell growth factor project, primary screen (AID 1071).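 Also: score merges 667 nm spot intensity and signal to noise from triplicate slides.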 The conditions noted are these: higher = more signal.
The target of assay [5] is Neurogenic locus notch homolog protein 2 (Homo sapiens) (UniProt Q04721). Kind of assay: small molecules binding Notch2 protein – biochemical, small-molecule microarray, 635 nm fluorescence, stem cell growth factors, primary screen (AID 1073). Particulars: higher = more signal.
The target of assay [6] is Pro-neuregulin-1, membrane-bound isoform (Homo sapiens) (UniProt Q02297). Kind of assay: small molecules binding neuregulin-1 protein – biochemical, small-molecule microarray, fluorescence 635/667, psychiatric disease protein project, primary screen (AID 1075).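 Also: score combines 667 nm spot fluorescence with signal to noise.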 Particulars: NRG1 binding, 635 nm fluorescence, higher = more signal.
Assay [7] deals with Neuregulin-1 EGF-like domain. Kind of assay: small molecules binding NRG1 EGF domain – biochemical, small-molecule microarray, 635 nm fluorescence, primary screen (AID 1081).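 Also: binding of the protein to compounds printed on small-molecule microarray slides.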 Particulars: higher = more signal.
Assay [8] is described as follows: FRG1 expression reporter modulators in myotubes – cell-based, C2C12 myotubes, firefly/Renilla luciferase, luminescence, FRG1 inhibition for FSHD, primary screen (AID 1084). The conditions noted are these: FRG1 promoter luciferase, higher = more signal, called active from +8 up or from −8 down.
Assay [9] is described as follows: small molecules captured by biotinylated probe aFST – biochemical, small-molecule microarray, fluorescence 635/667, stem cell growth factor project, primary screen (AID 1086).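 Also: score merges 667 nm fluorescence with signal-to-noise of each printed compound spot.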 Particulars: higher = more signal.
Assay [10] is described as follows: binders of probe aHhip on microarray, primary screen, stem cell growth factor project, biochemical, small-molecule microarray, fluorescence 635/667 (AID 1087).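 Also: score merges spot fluorescence at 667nm with spot signal to noise ratio.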 Particulars: higher = more signal.
Assay [11] concerns PRMT1 (protein arginine N-methyltransferase 1). As to the kind of experiment: small molecules binding arginine methyltransferase PRMT1 – biochemical, small-molecule microarray, 635 nm fluorescence, primary screen (AID 1088).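 Also: binding of Prmt1 protein to compounds spotted on small-molecule microarray slides.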 The conditions noted are these: higher = more signal.
Assay [12] is described as follows: growth effects on S. cerevisiae YJM789 – YJM789 clinical isolate, OD600, 24 h, basal, primary screen (AID 1089).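 Also: growth of clinical yeast isolate S. cerevisiae YJM 789 seeded 1000 cells per well; test concentration not given here.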 The conditions noted are these: higher = more signal, called active from +8 up or from −8 down.
Assay [13] can be described thus: S. pombe growth modifiers, basal conditions – strain 972, OD600, 24 h, no modulator, primary screen (AID 1090).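 Also: basal condition with compound alone and no growth modifier present; test concentration not given here.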 The conditions noted are these: S. pombe 972 growth, higher = more signal, called active from +8 up or from −8 down.
A short description of assay [14]: budding yeast growth modifiers under rapamycin – strain BY4716, OD600, 96 h, primary screen (AID 1091). Also: test concentration not given here. Particulars: S. cerevisiae BY4716 + rapamycin, higher = more signal, called active from +8 up or from −8 down.
For assay [15], the target named is Torsin-1A-interacting protein 2 (Homo sapiens) (UniProt Q8NFQ8). As to the kind of experiment: small molecules binding lysate-expressed LULL1 – cell lysate, human LULL1 lysate, 635/667 nm fluorescence, primary screen (AID 1092).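 Also: score merges per-feature 667 nm fluorescence with signal-to-noise.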 The conditions noted are these: small-molecule microarray, hLULL1 lysate binding, 635 nm fluorescence; higher = more signal.
Assay [16] can be described thus: optical density change of DRC41 E. coli – strain DRC41, OD650, 24 h, E. coli filamentation project, primary screen (AID 1093).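 Also: MC1000 strain lacking acrAB efflux and sulA so SOS filamentation is blocked; test concentration not given here.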 Particulars: E. coli DRC41 growth, higher = more signal, called active from +8 up or from −8 down.
A short description of assay [17]: probe aLefty2 binding to arrayed compounds – biochemical, biotinylated probe, 635/667 nm fluorescence, primary screen (AID 1094).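 Also: score merges spot fluorescence near 667 nm with spot signal-to-noise ratio.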 Particulars: small-molecule microarray, higher = more signal.
In assay [18] the test system is Noggin (protein binding on small-molecule microarray). As to the kind of experiment: small molecules binding Noggin protein – biochemical, 635/667 nm fluorescence, primary screen (AID 1095).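 Also: score merges 667 nm feature fluorescence with signal to noise over triplicate slides.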 The conditions noted are these: 635 nm fluorescence, higher = more signal.
Assay [19] deals with Neurogenic locus notch homolog protein 3 (Homo sapiens) (UniProt Q9UM47). As to the kind of experiment: small molecules binding NOTCH3 protein – biochemical, 635/667 nm fluorescence, primary screen (AID 1096). The conditions noted are these: small-molecule microarray, 635 nm fluorescence, higher = more signal.
A short description of assay [20]: probe aEGFR binding to arrayed compounds – biochemical, biotinylated probe, 635/667 nm fluorescence, primary screen (AID 1097).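 Also: probe is a biotinylated anti-EGFR antibody binding compounds printed on slides; score combines fluorescence near 667 nm and signal to noise of each spot.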 The conditions noted are these: small-molecule microarray, higher = more signal.

Here are results for five molecules from PubChem BioAssay.

Activity calls are given as the source filed them.

Chain of Torsin-1A-interacting protein 2 (Homo sapiens) (Q8NFQ8 whole entry, looked up): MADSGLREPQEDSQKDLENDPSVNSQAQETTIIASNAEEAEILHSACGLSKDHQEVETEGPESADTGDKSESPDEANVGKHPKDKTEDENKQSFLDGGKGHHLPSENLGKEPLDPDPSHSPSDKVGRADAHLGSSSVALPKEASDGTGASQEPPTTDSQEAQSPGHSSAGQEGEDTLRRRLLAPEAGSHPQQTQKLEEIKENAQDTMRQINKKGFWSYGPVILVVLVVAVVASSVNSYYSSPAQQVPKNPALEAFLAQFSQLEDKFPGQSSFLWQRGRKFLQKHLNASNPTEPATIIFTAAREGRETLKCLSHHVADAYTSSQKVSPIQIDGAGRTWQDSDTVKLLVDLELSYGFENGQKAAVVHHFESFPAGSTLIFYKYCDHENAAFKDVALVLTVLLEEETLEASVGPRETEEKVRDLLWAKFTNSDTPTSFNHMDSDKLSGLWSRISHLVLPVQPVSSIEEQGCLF
Chain of Neurogenic locus notch homolog protein 2 (Homo sapiens) (Q04721 whole entry, looked up, canonical isoform): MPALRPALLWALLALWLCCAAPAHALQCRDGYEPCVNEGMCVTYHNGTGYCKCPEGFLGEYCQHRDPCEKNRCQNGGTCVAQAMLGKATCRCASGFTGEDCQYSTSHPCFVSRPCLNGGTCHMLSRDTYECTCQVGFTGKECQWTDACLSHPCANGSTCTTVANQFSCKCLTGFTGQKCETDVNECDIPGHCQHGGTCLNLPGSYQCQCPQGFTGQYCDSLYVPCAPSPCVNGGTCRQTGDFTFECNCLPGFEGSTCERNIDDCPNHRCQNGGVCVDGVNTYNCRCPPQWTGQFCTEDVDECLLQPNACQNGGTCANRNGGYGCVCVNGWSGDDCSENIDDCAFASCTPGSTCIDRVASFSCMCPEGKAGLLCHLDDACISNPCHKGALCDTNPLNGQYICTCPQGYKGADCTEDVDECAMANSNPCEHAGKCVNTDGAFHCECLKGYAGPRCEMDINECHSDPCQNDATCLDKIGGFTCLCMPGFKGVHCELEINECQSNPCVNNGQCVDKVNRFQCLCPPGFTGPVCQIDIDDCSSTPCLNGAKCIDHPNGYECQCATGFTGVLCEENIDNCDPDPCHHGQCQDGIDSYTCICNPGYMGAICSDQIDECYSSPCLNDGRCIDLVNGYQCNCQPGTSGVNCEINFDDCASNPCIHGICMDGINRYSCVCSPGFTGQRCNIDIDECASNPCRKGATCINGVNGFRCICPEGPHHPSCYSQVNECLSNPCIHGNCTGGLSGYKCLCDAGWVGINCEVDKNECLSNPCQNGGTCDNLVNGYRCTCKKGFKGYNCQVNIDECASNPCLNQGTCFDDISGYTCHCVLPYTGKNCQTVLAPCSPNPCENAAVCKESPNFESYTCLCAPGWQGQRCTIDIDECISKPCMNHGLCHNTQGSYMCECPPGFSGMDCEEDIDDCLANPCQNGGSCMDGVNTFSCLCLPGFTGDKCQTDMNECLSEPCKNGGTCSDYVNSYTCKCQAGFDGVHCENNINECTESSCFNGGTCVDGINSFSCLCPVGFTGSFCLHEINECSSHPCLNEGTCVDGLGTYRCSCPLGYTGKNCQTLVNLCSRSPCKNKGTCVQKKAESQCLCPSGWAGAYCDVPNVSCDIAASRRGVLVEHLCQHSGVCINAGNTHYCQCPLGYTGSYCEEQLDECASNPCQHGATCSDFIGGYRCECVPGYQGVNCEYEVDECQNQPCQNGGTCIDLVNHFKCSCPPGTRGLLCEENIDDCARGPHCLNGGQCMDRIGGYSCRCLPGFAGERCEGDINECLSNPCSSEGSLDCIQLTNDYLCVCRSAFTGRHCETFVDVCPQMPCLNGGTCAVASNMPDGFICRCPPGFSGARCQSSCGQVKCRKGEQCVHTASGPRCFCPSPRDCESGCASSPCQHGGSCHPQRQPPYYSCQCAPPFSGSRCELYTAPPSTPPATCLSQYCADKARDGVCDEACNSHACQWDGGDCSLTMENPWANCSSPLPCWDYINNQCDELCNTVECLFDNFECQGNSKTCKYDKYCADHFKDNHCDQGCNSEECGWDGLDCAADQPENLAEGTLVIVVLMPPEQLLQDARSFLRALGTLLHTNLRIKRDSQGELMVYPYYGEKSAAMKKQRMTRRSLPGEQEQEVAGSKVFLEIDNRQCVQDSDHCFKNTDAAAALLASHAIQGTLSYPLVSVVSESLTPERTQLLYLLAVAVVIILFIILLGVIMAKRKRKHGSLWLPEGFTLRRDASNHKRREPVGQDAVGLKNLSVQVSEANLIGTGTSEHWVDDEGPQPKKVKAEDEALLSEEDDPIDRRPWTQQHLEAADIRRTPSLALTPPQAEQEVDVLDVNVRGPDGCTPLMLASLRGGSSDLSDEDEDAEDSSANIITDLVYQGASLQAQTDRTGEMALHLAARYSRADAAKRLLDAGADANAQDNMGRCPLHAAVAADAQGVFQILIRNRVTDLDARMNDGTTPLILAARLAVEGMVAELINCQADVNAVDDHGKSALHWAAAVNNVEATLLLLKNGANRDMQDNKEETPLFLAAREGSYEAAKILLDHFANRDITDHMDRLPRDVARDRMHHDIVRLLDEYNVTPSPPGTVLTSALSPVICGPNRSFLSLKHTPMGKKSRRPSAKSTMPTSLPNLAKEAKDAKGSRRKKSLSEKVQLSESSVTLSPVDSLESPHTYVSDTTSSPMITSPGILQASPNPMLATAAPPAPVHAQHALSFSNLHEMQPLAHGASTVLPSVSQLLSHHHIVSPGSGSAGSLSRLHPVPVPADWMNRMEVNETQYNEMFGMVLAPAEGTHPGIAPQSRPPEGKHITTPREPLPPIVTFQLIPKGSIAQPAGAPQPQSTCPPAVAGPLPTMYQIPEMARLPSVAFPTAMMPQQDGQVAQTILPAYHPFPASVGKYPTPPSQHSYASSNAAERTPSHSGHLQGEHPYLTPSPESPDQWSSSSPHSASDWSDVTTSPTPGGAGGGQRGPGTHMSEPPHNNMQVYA
Chain of Pro-neuregulin-1, membrane-bound isoform (Homo sapiens) (Q02297 whole entry, looked up, the tested form may be a part, canonical isoform): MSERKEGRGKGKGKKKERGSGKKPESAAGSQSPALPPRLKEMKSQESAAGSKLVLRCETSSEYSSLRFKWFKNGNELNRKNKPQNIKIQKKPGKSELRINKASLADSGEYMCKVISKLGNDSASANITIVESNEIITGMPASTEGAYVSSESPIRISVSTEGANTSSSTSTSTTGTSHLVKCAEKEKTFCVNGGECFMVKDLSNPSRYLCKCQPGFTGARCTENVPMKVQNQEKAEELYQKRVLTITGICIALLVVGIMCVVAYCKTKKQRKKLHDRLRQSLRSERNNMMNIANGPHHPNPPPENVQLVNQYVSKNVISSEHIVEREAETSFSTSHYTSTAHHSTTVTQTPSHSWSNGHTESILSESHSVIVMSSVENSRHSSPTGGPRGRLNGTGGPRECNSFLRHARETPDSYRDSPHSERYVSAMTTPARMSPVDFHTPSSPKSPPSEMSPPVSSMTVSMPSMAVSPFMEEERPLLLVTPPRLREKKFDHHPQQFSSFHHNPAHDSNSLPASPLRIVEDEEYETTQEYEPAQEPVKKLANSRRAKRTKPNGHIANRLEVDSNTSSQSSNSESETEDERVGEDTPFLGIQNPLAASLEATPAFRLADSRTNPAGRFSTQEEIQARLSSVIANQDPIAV

In the case of `Cc1ccc(S[C@]2(C(=O)NCCCN(C)C)CC(=O)N(Cc3ccccc3C(F)(F)F)[C@@H]2c2ccc(CO)cc2I)cc1`, the composite z-score in assay [1] is -0.73; in assay [2], -0.0283; in assay [3], -0.21; in assay [4] it was -0.211; in assay [5], -0.733; in [6], 1.51. Besides, the composite z-score in [7] is 1.13; in assay [9] it was 0.216; in [10], -0.54; in assay [11], 0.349; in assay [15], 3.18; in [17], -0.323. Moreover, the values for the composite z-score in [18], in [19] and in [20] were -0.496, -0.174 and -0.378, respectively. Also, the z-score was 0.241 (inactive) in assay [8]; -1.34 (inactive) in assay [12]; -3.27 (inactive) in assay [13]; 0.0267 (inactive) in assay [14]; -0.328 (inactive) in assay [16].
As for `COCCOC(=O)N1C(=O)[C@@]2(c3cc(C#CCC(C(=O)OC)C(=O)OC)ccc31)[C@H](c1ccc(O)cc1)N1[C@H](c3ccccc3)[C@H](c3ccccc3)OC(=O)[C@H]1[C@@H]2C(=O)Nc1nc2ccccc2s1`, the composite z-score in [1] is -0.0882; in assay [2], 1.39; in assay [3], 0.0001; in assay [4] it was 0.785; in [5] it was 1.27; in assay [6], 1.12. The composite z-score was determined as 1.27 in assay [7]; 0.606 in assay [9]; 0.382 in assay [10]; 1.53 in assay [11]; 2.76 in [15]; 0.0424 in assay [17]. For the same molecule, the figures for the composite z-score in assay [18], in assay [19] and in assay [20] were 1.39, 1.04 and 0.106, respectively. Besides, the z-score is 0.909 (inactive) in assay [8]; 0.978 (inactive) in [12]; 0.583 (inactive) in assay [13]; 0.0726 (inactive) in [14]; 0.338 (inactive) in assay [16].
Consider `COc1ccc(C(O)C2C=CC3C(=O)NC(=O)C3N2Nc2ccc(Cl)cc2Cl)c2ccccc12` (stereo not given), for which the composite z-score in assay [1] is 0.877; in assay [2], 0.433; in assay [3] it was -0.106; in assay [4] it was 0.273; in [5], 1.02; in [6] it was 0.999. Also, the composite z-score was 1.04 in assay [7]; 0.951 in assay [9]; -0.216 in assay [10]; 1.01 in assay [11]; 2.98 in [15]; -0.279 in assay [17]. In addition, the composite z-score in assay [18] is -0.494; in assay [19] it was 1.05; in assay [20], -0.176. In addition, the z-score was -0.0308 (inactive) in [8]; -10.5 (active) in assay [12]; -2.63 (inactive) in assay [13]; 0.126 (inactive) in assay [14]; -0.708 (inactive) in [16].
As to `C=CCNC(=O)[C@H]1[C@@H]2C(=O)O[C@@H](c3ccccc3)[C@@H](c3ccccc3)N2[C@@H](c2ccccc2OCCO)[C@]12C(=O)N(C(=O)OCCOC)c1ccc(C#Cc3ccc(OC)cc3)cc12`, the composite z-score in [1] was found to be 0.0122; in assay [2] it was 0.633; in [3] it was 0.0074; in [4], 0.668; in [5] it was 0.615; in assay [6], 1.33. The composite z-score in assay [7] was 1.21; in [9], 0.101; in assay [10], -0.0645; in [11] it was 1.55; in assay [15] it was 2.94; in [17] it was -0.0998. Besides, the composite z-score in assay [18] was 0.173; in [19] it was 0.647; in [20], -0.092. In addition, the z-score is 1.34 (inactive) in assay [8]; 2.2 (inactive) in assay [12]; 0.823 (inactive) in assay [13]; 6.52 (inactive) in [14]; 0.769 (inactive) in assay [16].
Turning to `CCOC(=O)C[C@H]1[C@H](OC(=O)c2ccccc2-c2ccccc2)[C@@H](NC(=O)c2ccc3ccccc3c2)c2cc(OCCCO)ccc2N1C(=O)Cc1ccc(OC)cc1`, the composite z-score in [1] was 0.225; in assay [2], 0.0793; in assay [3], -0.118; in [4], 0.162; in [5] it was -0.105; in [6] it was 0.0671. In addition, the composite z-score in [7] was -0.58; in assay [9], 0.206; in [10], -0.0645; in [11], -0.793; in assay [15], 0.276; in [17] it was -0.281. Also, the figures for the composite z-score in [18], in [19] and in assay [20] were -0.206, -0.626 and 0.0004, respectively. The z-score was 1.11 (inactive) in assay [8]; -0.97 (inactive) in assay [12]; -0.446 (inactive) in assay [13]; -0.248 (inactive) in assay [14]; -0.904 (inactive) in assay [16].
